PubChem BioAssay (NCI)
This is part of a sample that, as a whole, favours compounds with a hit. Of some 83,000 tested, about 20% had one in any assay.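 Compound tested at a single concentration for 48 hours in 96-well plates; a percent growth value below 10 was scored as active.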 A number with no mark means an inactive call. The source made the active and inactive calls.

Experiments:
Assay in all cases: NCI-60 one-dose screen, 48 h (100 = growth as untreated, 0 = no growth, -100 = all killed)
NCI-H23 lung = conditions: 10 µM unless noted
NCI-H226 lung = conditions: 10 µM unless noted
NCI-H322M lung = conditions: 10 µM unless noted
HOP-62 NSCLC = conditions: 10 µM unless noted
NCI-H460 lung = conditions: 10 µM unless noted
HOP-92 NSCLC = conditions: 10 µM
NCI-H522 lung = conditions: 10 µM unless noted
786-0 renal = conditions: 10 µM unless noted
COLO 205 colon = conditions: 10 µM unless noted
DU-145 prostate = conditions: 10 µM unless noted
K-562 leukemia = conditions: 10 µM unless noted
MALME-3M melanoma = conditions: 10 µM unless noted
MDA-MB-231 breast = conditions: 10 µM unless noted
RXF 393 renal = conditions: 10 µM unless noted
SF-268 CNS = conditions: 10 µM unless noted
SF-295 CNS = conditions: 10 µM unless noted
SF-539 CNS = conditions: 10 µM unless noted
UACC-257 melanoma = conditions: 10 µM unless noted
A549/ATCC NSCLC = conditions: 10 µM unless noted

SMILES	growth (NCI-H23 lung)	growth (NCI-H226 lung)	growth (NCI-H322M lung)	growth (HOP-62 NSCLC)	growth (NCI-H460 lung)	growth (HOP-92 NSCLC)	growth (NCI-H522 lung)	growth (786-0 renal)	growth (COLO 205 colon)	growth (DU-145 prostate)	growth (K-562 leukemia)	growth (MALME-3M melanoma)	growth (MDA-MB-231 breast)	growth (RXF 393 renal)	growth (SF-268 CNS)	growth (SF-295 CNS)	growth (SF-539 CNS)	growth (UACC-257 melanoma)	growth (A549/ATCC NSCLC)
NC(=O)c1c(NC(=O)c2ccc(F)cc2F)sc2c1CCC(=O)C2	18.5%	88%	99.8%	104%	109%	66.1%	10.2%	83.4%	98.7%	101%	15.8%	63.8%	39.2%	85.1%	34.7%	99.7%	16.3%	81.8%	
COc1c(N2CC3CCCNC3C2)c(F)cc2c(=O)c(C(=O)N/N=C/c3ccc4c(c3)OCO4)cn(C3CC3)c12 (configuration not stated)	81.8%	86.5%	88.3%	101%	79.2%	67.4%	29.3%	50.3%	85.5%	68.9%	2.44% (active)	90.3%	41.3%		79.4%	44.2%	-60.4% (active)	85.3%	70.2%
COc1ccc(C(=O)c2c(N)c(C#N)cn2-c2ccccc2OC)cc1	32.8%	60.5%	75.2%	56.3%	17.4%	52.5%	-1.29% (active)	43.7%	38.5%	52.4%	13.3%	42%	48.6%		44.1%	8.45% (active)	12.4%	66.9%	53.4%
CC1(C)CC[C@]2(CN)CC[C@]3(C)C(=CC[C@@H]4[C@@]5(C)CCCNC(C)(C)[C@@H]5CC[C@]43C)[C@H]2C1	104%	105%	99%	93.9%	99.5%	81.2%	105%	92.8%	109%	109%	3.16% (active)	102%	106%		98.6%	104%	99.7%	117%	92.2%
CCCCCc1ccc(S(=O)(=O)Nc2cccc(-c3csc(NC(=O)CN4CCN(CCO)CC4)n3)c2)cc1	84.7%	92.3%	98.6%	92.9%	44.4%	59.5%	89.1%	71.1%	59.2%	86.5%	19.6%	32.3%	76.7%		76.8%	77%	83.6%	85.4%	78.9%
Cc1ccc(-n2cc(/C=C/C(=O)c3ccc(O)cc3)c(-c3ccc(S(C)(=O)=O)cc3)n2)cc1	68.9%	99.6%	99.1%	76%	80.8%	110%	58.9%	94.4%	111%	82.8%	17.8%	44.9%	67.7%		85.9%	87.3%	60.2%	93.5%	102%
COc1ccc(/C=N/NC(=O)c2cn(C3CC3)c3c(OC)c(N4CC5CCCNC5C4)c(F)cc3c2=O)cc1 (configuration not stated)	85.7%	99%	89.7%	101%	92%	74.5%	102%	84.2%	95.1%	93.6%	7.92% (active)	90.4%	81.1%		83.6%	103%	35.5%	106%	98.5%
Cn1cc(CNc2nc3ccc(OC/C(=C/F)CN)cc3o2)ccc1=O	107%	101%	99.3%	109%	108%	108%	99.2%	92.4%	110%	110%	93.8%	98.7%	99.3%	107%	102%	96.1%	97.1%	111%	
C=CCn1c(SCC(=O)Nc2ccc(C(=O)/C=C/c3cccc([N+](=O)[O-])c3)cc2)nnc1-c1c[nH]c2ccccc12	94.1%	74.2%	91.2%	106%	102%	101%	78.9%	106%	110%	97%		86.6%	85.2%		84%	91%	96.4%	103%	93.9%
C=CCn1c(-c2nc3ccc(C(=C(C#N)C#N)c4ccccc4)cc3[nH]2)cc2cc(Br)ccc21	46.9%	66.4%	70.6%	59.5%	42.2%	63%	60.2%	59.2%	65.3%	72.4%	23.7%	84.1%	58.3%		62.9%	43.1%	65.3%	70.9%	51.7%
CC(=O)c1cc(C(=O)c2ccc(Br)cc2)n2cc(C)cc(C)c12	102%	86.4%	100%	85.6%	88.7%	99%	85.3%	89.4%	97.7%	94.8%	93.1%	111%	90%		89.7%	96%	88.4%	105%	97.1%
O=C(O)c1ccc(-n2cc(CNc3cc(F)c(F)c(F)c3)c(-c3ccc(F)cc3)n2)cc1	90%	101%	98%	113%	97.1%	108%	90.1%	109%	131%	98.3%	71.1%	76.5%	95.4%		105%	72.3%	93.5%	105%	77.8%
COc1ccc2c(c1)c(CC(=O)[Se]CC(=O)O)c(C)n2C(=O)c1ccc(Cl)cc1	78.9%	100%	46.8%	29.3%	5.72% (active)	93.7%	100%	106%	129%	85%	95.8%	112%	54.1%		64.1%	11.1%	66.8%	110%	21.6%
COc1cc(-c2nnc(SCc3ccc(O)c4ncccc34)n2-c2ccccc2)cc(OC)c1OC	9.25% (active)	8.85% (active)	19.2%	6.41% (active)	-29.8% (active)	-12.5% (active)	-8.34% (active)	8.31% (active)	10.1%	15.2%	4.83% (active)	-4.75% (active)	24.7%		8.87% (active)	0.13% (active)	0.686% (active)	-18.1% (active)	0.31% (active)
CCCCCc1ccc(S(=O)(=O)Nc2cc(-c3csc(NC(=O)CN4CCN(C)CC4)n3)ccc2N2CCN(C)CC2)cc1	45.1%	71.8%	6.19% (active)	42.5%	-56% (active)	49.9%	-39.5% (active)	-50.9% (active)	-51.2% (active)	15.9%	1.1% (active)	-91.4% (active)	-52.7% (active)		-33.5% (active)	-63.9% (active)	-86.2% (active)	-58.4% (active)	15.7%
N/C(=N\C(N)=N\c1nc2ccccc2s1)c1ccc(C(F)(F)F)cc1	39%	69.6%	100%	91%	22.6%	82.1%	88.1%	93%	119%	80.1%	76.6%	101%	84.5%		74.3%	69%	98.7%	115%	6.31% (active)
